From PubChem
Sampled rows, rich in hits. Any-hit rate of the full collection: about 2.4%.
RTF Ca sens act: cardiac RTF calcium sensitivity activators, primary screen, biochemical, IANBD-TnC fluorescence, EC20 calcium | AID 493008, 2010 | IANBD-labeled TnC RTF fluorescence at EC20 calcium; 0% EC20 calcium, 100% full calcium | hit rate 0.24% among 340,000 | Troponin I, cardiac muscle (Homo sapiens) + Troponin T, cardiac muscle (Homo sapiens) + … | activation, % at 7.2 µM;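 active means activation above the mean over all tested compounds plus 3 SD, cut at about 30% in these data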;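 further: rise in fluorescence read as greater calcium sensitivity of cardiac thin filaments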
CRFBP-R2 block: antagonists of CRF-BP/CRF-R2 complex, primary screen, cell-based, HEK293, calcium dye fluorescence, uHTS | CRF-induced calcium fluorescence | inhibition, % at 11.8 µM | hit rate 0.59% among 350,000 | AID 588475, 2011;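 active means inhibition of the ligand-induced calcium signal above about 50% at the single tested concentration, limit read from the data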
RTF Ca sens inh: cardiac RTF calcium sensitivity inhibitors, primary screen, biochemical, IANBD-TnC fluorescence, EC70 calcium. IANBD-labeled cardiac RTF, Ca2+ fluorescence. Troponin I, cardiac muscle (Homo sapiens) + Troponin T, cardiac muscle (Homo sapiens) + …. hit rate 0.12% among 340,000. AID 493244, 2011. inhibition, % at 7.15 µM;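 active means inhibition above the mean inhibition of all tested compounds plus 3 SD, cut at about 17% in these data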;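 further: assay run at fixed EC70 calcium of 1.6 mM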
CRFBP-R2 agonist: agonists of CRF-BP/CRF-R2 complex, primary screen, cell-based, HEK293, calcium dye fluorescence, uHTS; CRF-binding protein / CRF receptor 2 complex (human); calcium dye fluorescence (FLIPR); percent of saturating CRF peptide response; activation, % at 13.2 µM; hit rate 0.46% among 350,000; AID 588473, 2011;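 active means activation of at least 50%, plus an integration ratio under a set limit after plate pattern correction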;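 further: plate controls were neutral control wells without compound for no effect and CRF at EC100 for full effect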
TMEM16A act: TMEM16A chloride channel activators or potentiators, primary screen, cell-based, HTS; HEK293 TMEM16A/YFP-H148Q/I152L, iodide quench fluorescence; hits give low values; hit rate 0.3% among 340,000; AID 623877, 2012; Anoctamin-1 (Mus musculus), Q8BHY3; B-score at 10 µM;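 active means fluorescence-ratio B-score plate-corrected deviation score at least 3 library SD below zero, with starting fluorescence score within 5 deviations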;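 further: channel opened by trigger with iodide after compound preincubation; score built on the fluorescence ratio of max minus min over baseline; more negative score means more quench and so TMEM16A activation or potentiation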
Target sequence (Q8BHY3 whole entry, looked up): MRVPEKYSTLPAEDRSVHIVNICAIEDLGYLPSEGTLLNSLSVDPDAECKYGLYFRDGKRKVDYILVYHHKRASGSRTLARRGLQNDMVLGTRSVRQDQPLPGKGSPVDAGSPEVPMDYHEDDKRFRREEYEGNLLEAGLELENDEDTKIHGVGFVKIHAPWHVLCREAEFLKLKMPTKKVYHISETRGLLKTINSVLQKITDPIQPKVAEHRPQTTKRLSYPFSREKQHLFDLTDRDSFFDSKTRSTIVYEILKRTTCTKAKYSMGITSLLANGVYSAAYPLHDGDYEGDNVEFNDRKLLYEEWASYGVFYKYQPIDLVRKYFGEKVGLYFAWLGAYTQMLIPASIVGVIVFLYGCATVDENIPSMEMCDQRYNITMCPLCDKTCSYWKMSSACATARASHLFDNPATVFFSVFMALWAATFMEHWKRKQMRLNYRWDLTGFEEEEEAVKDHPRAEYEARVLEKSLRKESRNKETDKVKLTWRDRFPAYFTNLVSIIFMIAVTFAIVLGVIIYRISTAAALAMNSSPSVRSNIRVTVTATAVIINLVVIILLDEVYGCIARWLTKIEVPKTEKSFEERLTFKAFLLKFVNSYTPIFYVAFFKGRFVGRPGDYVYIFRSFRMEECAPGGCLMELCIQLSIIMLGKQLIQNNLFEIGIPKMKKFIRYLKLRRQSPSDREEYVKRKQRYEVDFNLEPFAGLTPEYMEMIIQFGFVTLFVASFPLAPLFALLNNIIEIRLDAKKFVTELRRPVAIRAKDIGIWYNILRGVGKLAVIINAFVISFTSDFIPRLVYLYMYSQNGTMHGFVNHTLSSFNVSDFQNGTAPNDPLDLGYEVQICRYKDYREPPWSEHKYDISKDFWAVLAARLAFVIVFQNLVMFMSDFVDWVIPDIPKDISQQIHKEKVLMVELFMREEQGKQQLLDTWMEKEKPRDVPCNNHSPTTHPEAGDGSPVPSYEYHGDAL
TMEM16A inh: TMEM16A chloride channel inhibitors, primary screen, cell-based, HTS | Anoctamin-1 (Mus musculus), Q8BHY3 | HEK293 TMEM16A/YFP iodide influx fluorescence, ionomycin | normalized B-score (activity score, 25-100; higher = stronger inhibition) at 10 µM | hit rate 1.2% among 310,000 | AID 588511, 2011;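 active means ratio plate-corrected score three or more library SD toward inhibition, starting fluorescence score within five deviations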;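 further: score derived from kinetic fluorescence span divided by baseline fluorescence per well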
Numbers without * were called inactive.

Results for COc1ccc(N=C(N)SCc2ccccn2)cc1 ?
RTF Ca sens act: -6.2; CRFBP-R2 block: -25.8; RTF Ca sens inh: -20.9; CRFBP-R2 agonist: 61.9*; TMEM16A act: inactive; TMEM16A inh: inactive

How did Cc1c(N(C)C(=O)c2ccccc2F)c(=O)n(-c2ccccc2)n1C do in these assays?
RTF Ca sens act: 5.3; CRFBP-R2 block: 11.9; RTF Ca sens inh: 0.2; CRFBP-R2 agonist: -1.7; TMEM16A act: -6.53*; TMEM16A inh: inactive

How did COc1ccc2nc(SCC(=O)C(C)(C)C)[nH]c2c1 do in these assays?
RTF Ca sens act: 4.8; CRFBP-R2 block: 26.1; RTF Ca sens inh: -6.9; CRFBP-R2 agonist: -3.1; TMEM16A act: inactive; TMEM16A inh: inactive

Results for O=C(COC(=O)CCc1ccccc1)NNC(=O)c1ccccc1 ?
RTF Ca sens act: -0.3; CRFBP-R2 block: -6.1; RTF Ca sens inh: -16.6; CRFBP-R2 agonist: 1.5; TMEM16A act: inactive

How did COc1ccc(-c2nnc(SCC(=O)NC3CCCCC3)n2N)cc1 do in these assays?
RTF Ca sens act: -8.8; CRFBP-R2 block: 0.6; RTF Ca sens inh: -3.2; CRFBP-R2 agonist: -0.3; TMEM16A act: inactive

What do the screens show for `N#CC(C(=O)C12CC3CC(CC(C3)C1)C2)c1nc2ccccc2[nH]1` (stereo not drawn)?
RTF Ca sens act: -6.2; CRFBP-R2 block: 2.0; RTF Ca sens inh: -3.9; CRFBP-R2 agonist: -2.0; TMEM16A act: -9.49*; TMEM16A inh: inactive

What do the screens show for `O=C(NCC(O)c1ccccc1)c1ccc(Cl)c(S(=O)(=O)N2CCCC2)c1` (stereo not drawn)?
RTF Ca sens act: -2.9; CRFBP-R2 block: -5.3; RTF Ca sens inh: -5.7; CRFBP-R2 agonist: 2.7; TMEM16A act: inactive; TMEM16A inh: inactive

What do the screens show for `Cc1ccc(Cn2c(=N)n(CC(=O)c3ccccc3)c3ccccc32)cc1`?
RTF Ca sens act: -6.4; CRFBP-R2 block: -40.5; RTF Ca sens inh: -1.8; CRFBP-R2 agonist: -0.8; TMEM16A act: inactive; TMEM16A inh: 25*

Results for CC(=O)c1ccc(S(=O)(=O)NCCC(=O)OCC(=O)N2CCCC2=O)cc1 ?
RTF Ca sens act: -5.0; CRFBP-R2 block: 0.6; RTF Ca sens inh: -4.4; CRFBP-R2 agonist: 0.5; TMEM16A act: inactive; TMEM16A inh: inactive

Results for C=C(C)CN1C(=O)C2(OCCO2)c2cc(Br)ccc21 ?
CRFBP-R2 block: 2.0; CRFBP-R2 agonist: -0.5; TMEM16A act: inactive; TMEM16A inh: inactive

How did CCCOC(=O)CSc1nnc(-c2cc(OC)c(OC)c(OC)c2)o1 do in these assays?
RTF Ca sens act: 1.6; CRFBP-R2 block: -15.6; RTF Ca sens inh: 6.4; CRFBP-R2 agonist: -4.4; TMEM16A act: inactive; TMEM16A inh: inactive

How did Cc1ccc(S(=O)(=O)/N=C2\C=C(Nc3cccc(C(=O)O)c3)C(=O)c3ccccc32)c(C)c1 do in these assays?
RTF Ca sens act: -6.2; CRFBP-R2 block: 66.0*; RTF Ca sens inh: 9.3; CRFBP-R2 agonist: -0.5; TMEM16A act: inactive; TMEM16A inh: inactive

Results for O=C(Nc1ccc(O)cc1)c1cccc(Oc2ccc([N+](=O)[O-])cc2)c1 ?
RTF Ca sens act: -3.3; CRFBP-R2 block: 57.1*; RTF Ca sens inh: 4.5; CRFBP-R2 agonist: 0.2; TMEM16A act: inactive; TMEM16A inh: inactive

What do the screens show for `COc1cc(C(=O)Nc2scc(-c3ccc(Br)cc3)c2C(=O)O)cc(OC)c1OC`?
RTF Ca sens act: -1.0; CRFBP-R2 block: 33.7; RTF Ca sens inh: -10.3; CRFBP-R2 agonist: -9.0; TMEM16A act: inactive; TMEM16A inh: 100*

How did Cc1cc(=O)[nH]c(SCC(=O)Nc2ccc(F)cc2)c1C#N do in these assays?
CRFBP-R2 block: 11.6; CRFBP-R2 agonist: -0.3; TMEM16A act: inactive; TMEM16A inh: inactive

What do the screens show for `CC(=O)C1(O)CCC2C3CC(C)C4=CC(=O)C=CC4(C)C3(F)C(O)CC21C` (stereo not drawn)?
RTF Ca sens act: -5.0; CRFBP-R2 block: 78.9*; RTF Ca sens inh: 0.9; CRFBP-R2 agonist: 4.8; TMEM16A act: inactive

What do the screens show for `O=C(NNC(=O)C12CC3CC(CC(C3)C1)C2)c1ccncc1`?
RTF Ca sens act: 4.9; CRFBP-R2 block: 7.7; RTF Ca sens inh: -16.9; CRFBP-R2 agonist: 1.9; TMEM16A act: inactive; TMEM16A inh: inactive

How did CCN(CC)c1nc2ccccc2nc1C(C#N)C(=O)NCCc1ccccc1 (stereo not drawn) do in these assays?
RTF Ca sens act: 65.5*; CRFBP-R2 block: -29.0; RTF Ca sens inh: -26.9; CRFBP-R2 agonist: 4.0; TMEM16A act: inactive; TMEM16A inh: inactive

How did COc1ccc(NC(=O)c2cc3ccccc3oc2=O)c(OC)c1 do in these assays?
RTF Ca sens act: 3.7; CRFBP-R2 block: 2.6; RTF Ca sens inh: -10.4; CRFBP-R2 agonist: -0.7; TMEM16A act: inactive; TMEM16A inh: inactive

What do the screens show for `O=C(CN1CCOCC1)Nc1ncc(Cc2cccc3ccccc23)s1`?
RTF Ca sens act: -5.8; CRFBP-R2 block: -36.7; RTF Ca sens inh: -2.5; CRFBP-R2 agonist: -1.9; TMEM16A act: inactive; TMEM16A inh: 25*

What do the screens show for `O=C(Nc1ccc(S(=O)(=O)Nc2nccs2)cc1)c1nn(-c2ccc(F)cc2)ccc1=O`?
RTF Ca sens act: -5.3; CRFBP-R2 block: -7.7; RTF Ca sens inh: 4.6; CRFBP-R2 agonist: 1.7; TMEM16A act: inactive; TMEM16A inh: inactive

What do the screens show for `CC12CCC(C)(c3nc4ccccc4nc31)C2(C)C`?
RTF Ca sens act: -0.9; CRFBP-R2 block: -3.0; RTF Ca sens inh: 13.5; CRFBP-R2 agonist: 18.9; TMEM16A act: inactive; TMEM16A inh: inactive

Results for O=C(Nc1nnc(-c2ccc(F)cc2)o1)c1cc(Cl)sc1Cl ?
RTF Ca sens act: -3.2; CRFBP-R2 block: 15.5; RTF Ca sens inh: 4.4; CRFBP-R2 agonist: 91.0*; TMEM16A act: inactive; TMEM16A inh: inactive

Results for C/C=C/C(=O)N1c2ccc(C)cc2C(C)=CC1(C)C ?
RTF Ca sens act: -0.8; CRFBP-R2 block: 7.2; RTF Ca sens inh: -2.6; CRFBP-R2 agonist: -2.8; TMEM16A act: inactive; TMEM16A inh: inactive

How did O=S1(=O)CCS(=O)(=O)C1c1ccccc1 do in these assays?
RTF Ca sens act: 1.5; CRFBP-R2 block: -6.5; RTF Ca sens inh: 0.9; CRFBP-R2 agonist: 2.2; TMEM16A act: inactive; TMEM16A inh: inactive

Results for O=C1c2cccc3cccc(c23)C(=O)N1c1ccccc1Cl ?
RTF Ca sens act: -4.5; CRFBP-R2 block: 0.4; RTF Ca sens inh: -12.5; CRFBP-R2 agonist: 1.3; TMEM16A act: inactive; TMEM16A inh: inactive

How did O=C(Nc1ccccc1Cl)c1ccc(COc2ccc3c(c2)CCC3)cc1 do in these assays?
RTF Ca sens act: -3.0; CRFBP-R2 block: -11.8; RTF Ca sens inh: -3.9; CRFBP-R2 agonist: -0.8; TMEM16A act: -7.43*; TMEM16A inh: inactive
